Assay results from ChEMBL document CHEMBL2218924, “A broad activity screen in support of a chemogenomic map for kinase signalling research and drug discovery” (Biochem J, 2013).

Tests used:
[1] = molecular target: Ribosomal protein S6 kinase beta-1 (Homo sapiens) (UniProt P23443); conditions: at 1 µM
[2] = molecular target: Ribosomal protein S6 kinase beta-1 (Homo sapiens) (UniProt P23443); conditions: at 10 µM
[3] = molecular target: Serine/threonine-protein kinase Nek6 (Homo sapiens) (UniProt Q9HC98); conditions: at 1 µM
[4] = molecular target: Serine/threonine-protein kinase Nek6 (Homo sapiens) (UniProt Q9HC98); conditions: at 10 µM
[5] = molecular target: Serine/threonine-protein kinase Nek7 (Homo sapiens) (UniProt Q8TDX7); conditions: at 1 µM
[6] = molecular target: Serine/threonine-protein kinase Nek7 (Homo sapiens) (UniProt Q8TDX7); conditions: at 10 µM
[7] = molecular target: T1, Serine/threonine-protein kinase NLK (Homo sapiens) (UniProt Q9UBE8); conditions: at 1 µM
T1 sequence (whole entry): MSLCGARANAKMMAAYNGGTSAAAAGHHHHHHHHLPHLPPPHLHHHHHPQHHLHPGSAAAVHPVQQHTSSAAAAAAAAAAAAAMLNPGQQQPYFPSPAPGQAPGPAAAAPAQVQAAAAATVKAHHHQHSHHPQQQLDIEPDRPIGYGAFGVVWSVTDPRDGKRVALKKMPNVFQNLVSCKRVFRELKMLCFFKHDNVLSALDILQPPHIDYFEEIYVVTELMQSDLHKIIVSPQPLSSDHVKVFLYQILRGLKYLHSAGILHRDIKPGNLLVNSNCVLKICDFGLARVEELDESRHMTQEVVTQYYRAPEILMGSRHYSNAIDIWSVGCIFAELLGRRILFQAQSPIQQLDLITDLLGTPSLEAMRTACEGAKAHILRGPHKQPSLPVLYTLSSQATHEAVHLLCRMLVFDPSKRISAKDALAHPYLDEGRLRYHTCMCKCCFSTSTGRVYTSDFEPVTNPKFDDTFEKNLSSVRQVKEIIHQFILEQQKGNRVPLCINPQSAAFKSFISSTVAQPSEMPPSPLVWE

[8] = molecular target: T1, Serine/threonine-protein kinase NLK (Homo sapiens); conditions: at 10 µM
[9] = molecular target: Serine/threonine-protein kinase PAK 2 (Homo sapiens) (UniProt Q13177); conditions: at 1 µM
[10] = molecular target: Serine/threonine-protein kinase PAK 2 (Homo sapiens) (UniProt Q13177); conditions: at 10 µM
[11] = molecular target: Serine/threonine-protein kinase PAK 4 (Homo sapiens) (UniProt O96013); conditions: at 1 µM
[12] = molecular target: Serine/threonine-protein kinase PAK 4 (Homo sapiens) (UniProt O96013); conditions: at 10 µM
[13] = molecular target: Serine/threonine-protein kinase PAK 5 (Homo sapiens) (UniProt Q9P286); conditions: at 1 µM
[14] = molecular target: Serine/threonine-protein kinase PAK 5 (Homo sapiens) (UniProt Q9P286); conditions: at 10 µM
[15] = molecular target: Serine/threonine-protein kinase PAK 6 (Homo sapiens) (UniProt Q9NQU5); conditions: at 1 µM
[16] = molecular target: Serine/threonine-protein kinase PAK 6 (Homo sapiens) (UniProt Q9NQU5); conditions: at 10 µM
[17] = molecular target: PAS domain-containing serine/threonine-protein kinase (Homo sapiens) (UniProt Q96RG2); conditions: at 10 µM
[18] = molecular target: Activated CDC42 kinase 1 (Homo sapiens) (UniProt Q07912); conditions: at 1 µM
[19] = molecular target: Activated CDC42 kinase 1 (Homo sapiens) (UniProt Q07912); conditions: at 10 µM
[20] = molecular target: ALK tyrosine kinase receptor (Homo sapiens) (UniProt Q9UM73); conditions: at 1 µM
ALK tyrosine kinase receptor (Homo sapiens), sequence (Q9UM73 19-1620 limits assumed): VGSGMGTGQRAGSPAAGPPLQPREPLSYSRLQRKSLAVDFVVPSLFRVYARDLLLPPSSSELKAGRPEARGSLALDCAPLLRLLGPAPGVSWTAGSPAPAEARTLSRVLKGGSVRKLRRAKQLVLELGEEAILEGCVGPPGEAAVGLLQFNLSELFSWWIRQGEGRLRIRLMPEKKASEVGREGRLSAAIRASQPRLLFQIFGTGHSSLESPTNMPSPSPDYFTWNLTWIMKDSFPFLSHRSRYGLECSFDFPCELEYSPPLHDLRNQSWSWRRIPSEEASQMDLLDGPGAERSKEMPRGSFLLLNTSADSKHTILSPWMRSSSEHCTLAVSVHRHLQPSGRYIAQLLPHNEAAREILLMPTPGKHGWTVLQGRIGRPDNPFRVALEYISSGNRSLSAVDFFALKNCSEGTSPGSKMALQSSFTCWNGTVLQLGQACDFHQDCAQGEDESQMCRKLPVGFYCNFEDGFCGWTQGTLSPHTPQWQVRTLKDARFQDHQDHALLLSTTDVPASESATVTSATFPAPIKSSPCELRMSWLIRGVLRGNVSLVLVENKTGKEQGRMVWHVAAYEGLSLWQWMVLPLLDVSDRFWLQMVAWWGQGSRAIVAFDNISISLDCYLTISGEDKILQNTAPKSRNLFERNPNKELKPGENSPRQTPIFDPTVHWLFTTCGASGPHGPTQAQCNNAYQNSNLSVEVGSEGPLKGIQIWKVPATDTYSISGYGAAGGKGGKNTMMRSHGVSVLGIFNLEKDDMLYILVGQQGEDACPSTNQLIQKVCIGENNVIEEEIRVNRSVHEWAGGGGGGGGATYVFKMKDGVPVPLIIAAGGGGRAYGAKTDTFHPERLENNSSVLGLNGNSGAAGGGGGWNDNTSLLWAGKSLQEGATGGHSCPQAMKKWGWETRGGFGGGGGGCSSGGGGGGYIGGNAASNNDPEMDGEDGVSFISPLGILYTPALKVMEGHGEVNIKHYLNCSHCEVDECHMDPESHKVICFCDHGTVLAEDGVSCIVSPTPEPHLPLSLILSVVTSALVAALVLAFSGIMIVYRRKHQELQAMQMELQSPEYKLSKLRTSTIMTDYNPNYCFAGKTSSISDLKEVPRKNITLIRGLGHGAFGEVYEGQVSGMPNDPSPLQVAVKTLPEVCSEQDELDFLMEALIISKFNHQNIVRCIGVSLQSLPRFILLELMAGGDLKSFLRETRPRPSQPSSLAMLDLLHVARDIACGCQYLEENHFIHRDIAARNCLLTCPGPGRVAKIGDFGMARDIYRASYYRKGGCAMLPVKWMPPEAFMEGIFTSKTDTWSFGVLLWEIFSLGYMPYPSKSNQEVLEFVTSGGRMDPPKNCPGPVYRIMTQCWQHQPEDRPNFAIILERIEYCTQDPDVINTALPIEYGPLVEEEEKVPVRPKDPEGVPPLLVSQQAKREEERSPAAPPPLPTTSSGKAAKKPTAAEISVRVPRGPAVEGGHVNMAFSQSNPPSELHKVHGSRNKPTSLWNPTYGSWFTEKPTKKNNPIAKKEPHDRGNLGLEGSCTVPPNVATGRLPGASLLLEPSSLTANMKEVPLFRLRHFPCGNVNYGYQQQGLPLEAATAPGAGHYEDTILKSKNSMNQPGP

PAS domain-containing serine/threonine-protein kinase (Homo sapiens), sequence (Q96RG2 whole entry, the tested form may be a part): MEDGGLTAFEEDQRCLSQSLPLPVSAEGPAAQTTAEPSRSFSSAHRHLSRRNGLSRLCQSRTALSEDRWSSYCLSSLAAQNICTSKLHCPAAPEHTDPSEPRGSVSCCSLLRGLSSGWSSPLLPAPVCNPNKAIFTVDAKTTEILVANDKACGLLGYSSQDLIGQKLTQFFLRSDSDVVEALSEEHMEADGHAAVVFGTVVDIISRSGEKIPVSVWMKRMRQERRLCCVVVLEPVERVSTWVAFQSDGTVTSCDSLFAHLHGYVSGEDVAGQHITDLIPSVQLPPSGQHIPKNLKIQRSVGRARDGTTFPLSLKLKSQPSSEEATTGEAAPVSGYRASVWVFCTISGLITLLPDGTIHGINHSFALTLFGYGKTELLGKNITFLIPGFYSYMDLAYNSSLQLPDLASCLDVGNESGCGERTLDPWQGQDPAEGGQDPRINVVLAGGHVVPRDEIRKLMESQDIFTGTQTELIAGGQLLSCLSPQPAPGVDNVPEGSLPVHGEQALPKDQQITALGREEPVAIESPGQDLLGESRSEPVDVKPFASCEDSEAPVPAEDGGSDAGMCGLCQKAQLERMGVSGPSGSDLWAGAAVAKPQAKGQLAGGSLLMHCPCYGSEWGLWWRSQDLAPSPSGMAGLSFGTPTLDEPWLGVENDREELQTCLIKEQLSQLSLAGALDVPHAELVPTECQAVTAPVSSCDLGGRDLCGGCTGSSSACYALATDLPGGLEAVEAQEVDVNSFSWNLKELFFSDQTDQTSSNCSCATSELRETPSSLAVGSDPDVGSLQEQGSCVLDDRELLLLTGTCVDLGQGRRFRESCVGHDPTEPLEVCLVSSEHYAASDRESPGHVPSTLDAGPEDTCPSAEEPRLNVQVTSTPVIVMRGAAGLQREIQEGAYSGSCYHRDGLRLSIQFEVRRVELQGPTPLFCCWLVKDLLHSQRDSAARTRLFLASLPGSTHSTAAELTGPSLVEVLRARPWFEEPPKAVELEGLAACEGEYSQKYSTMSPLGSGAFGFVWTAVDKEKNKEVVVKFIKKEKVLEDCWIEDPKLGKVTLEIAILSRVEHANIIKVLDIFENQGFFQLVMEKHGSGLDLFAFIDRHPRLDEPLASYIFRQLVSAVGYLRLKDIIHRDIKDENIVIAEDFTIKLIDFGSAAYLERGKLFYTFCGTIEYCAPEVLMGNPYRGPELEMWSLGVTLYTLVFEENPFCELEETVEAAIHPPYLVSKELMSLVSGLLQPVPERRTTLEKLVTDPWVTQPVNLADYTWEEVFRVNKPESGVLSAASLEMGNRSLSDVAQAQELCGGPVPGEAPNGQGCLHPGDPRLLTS
Activated CDC42 kinase 1 (Homo sapiens), sequence (Q07912 whole entry, looked up): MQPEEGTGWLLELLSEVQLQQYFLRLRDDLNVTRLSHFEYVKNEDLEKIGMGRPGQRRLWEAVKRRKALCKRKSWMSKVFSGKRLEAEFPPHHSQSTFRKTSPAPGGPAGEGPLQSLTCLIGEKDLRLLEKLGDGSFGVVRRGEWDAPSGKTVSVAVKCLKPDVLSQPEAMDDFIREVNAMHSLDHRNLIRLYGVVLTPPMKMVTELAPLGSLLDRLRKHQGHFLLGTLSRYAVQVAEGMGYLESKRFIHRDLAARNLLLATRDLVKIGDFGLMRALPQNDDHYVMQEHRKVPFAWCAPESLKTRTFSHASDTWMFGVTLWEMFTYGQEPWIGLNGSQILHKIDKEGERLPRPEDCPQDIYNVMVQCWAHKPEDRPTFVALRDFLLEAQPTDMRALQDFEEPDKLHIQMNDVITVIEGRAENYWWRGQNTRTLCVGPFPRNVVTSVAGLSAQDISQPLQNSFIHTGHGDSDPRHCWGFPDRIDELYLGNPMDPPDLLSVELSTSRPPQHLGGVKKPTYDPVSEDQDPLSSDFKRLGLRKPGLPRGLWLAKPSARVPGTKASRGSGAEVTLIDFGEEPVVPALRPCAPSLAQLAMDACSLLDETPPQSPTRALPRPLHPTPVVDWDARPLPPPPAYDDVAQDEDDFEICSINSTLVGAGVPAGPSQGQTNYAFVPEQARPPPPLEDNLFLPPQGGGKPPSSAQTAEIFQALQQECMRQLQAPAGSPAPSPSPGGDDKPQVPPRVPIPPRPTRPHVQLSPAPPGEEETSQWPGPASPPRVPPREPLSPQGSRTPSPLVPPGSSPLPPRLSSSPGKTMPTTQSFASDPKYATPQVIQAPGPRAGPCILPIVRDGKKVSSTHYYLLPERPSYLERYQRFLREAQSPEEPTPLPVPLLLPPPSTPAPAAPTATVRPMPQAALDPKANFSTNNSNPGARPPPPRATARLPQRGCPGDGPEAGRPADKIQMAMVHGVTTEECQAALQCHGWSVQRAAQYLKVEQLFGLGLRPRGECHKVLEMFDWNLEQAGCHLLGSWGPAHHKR
Serine/threonine-protein kinase PAK 5 (Homo sapiens), sequence (Q9P286 whole entry, looked up): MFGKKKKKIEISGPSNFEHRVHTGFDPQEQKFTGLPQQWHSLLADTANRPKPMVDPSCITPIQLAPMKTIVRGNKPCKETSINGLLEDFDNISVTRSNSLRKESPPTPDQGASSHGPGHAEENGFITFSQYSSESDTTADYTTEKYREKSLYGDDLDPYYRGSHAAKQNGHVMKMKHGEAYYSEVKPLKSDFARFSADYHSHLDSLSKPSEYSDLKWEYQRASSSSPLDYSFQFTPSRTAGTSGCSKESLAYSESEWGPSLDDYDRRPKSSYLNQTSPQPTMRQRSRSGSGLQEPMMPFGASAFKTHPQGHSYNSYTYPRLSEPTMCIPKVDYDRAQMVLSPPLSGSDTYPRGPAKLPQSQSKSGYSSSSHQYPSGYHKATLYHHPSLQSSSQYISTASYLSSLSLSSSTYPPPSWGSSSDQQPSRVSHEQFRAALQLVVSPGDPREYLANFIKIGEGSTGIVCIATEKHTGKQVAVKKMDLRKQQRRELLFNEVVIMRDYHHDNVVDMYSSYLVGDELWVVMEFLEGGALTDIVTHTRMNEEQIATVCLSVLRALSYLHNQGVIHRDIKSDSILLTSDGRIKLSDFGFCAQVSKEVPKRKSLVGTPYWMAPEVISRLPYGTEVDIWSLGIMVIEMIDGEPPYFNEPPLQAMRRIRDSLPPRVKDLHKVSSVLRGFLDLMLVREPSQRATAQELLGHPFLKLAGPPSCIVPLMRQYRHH
Serine/threonine-protein kinase Nek6 (Homo sapiens), sequence (Q9HC98 whole entry): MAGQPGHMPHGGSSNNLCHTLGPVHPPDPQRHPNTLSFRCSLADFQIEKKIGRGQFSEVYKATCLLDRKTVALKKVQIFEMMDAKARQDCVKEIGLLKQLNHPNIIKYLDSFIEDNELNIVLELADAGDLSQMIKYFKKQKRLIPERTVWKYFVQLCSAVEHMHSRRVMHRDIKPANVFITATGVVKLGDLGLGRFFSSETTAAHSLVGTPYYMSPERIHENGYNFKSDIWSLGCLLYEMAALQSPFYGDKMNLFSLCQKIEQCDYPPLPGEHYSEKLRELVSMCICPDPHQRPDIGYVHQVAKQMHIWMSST

Compound	residual activity [1] [%]	residual activity [2] [%]	residual activity [3]	residual activity [4] [%]	residual activity [5]	residual activity [6]	residual activity [7] [%]	residual activity [8] [%]	residual activity [9] [%]	residual activity [10] [%]	residual activity [11] [%]	residual activity [12] [%]	residual activity [13] [%]	residual activity [14] [%]	residual activity [15] [%]	residual activity [16] [%]	residual activity [17] [%]	residual activity [18] [%]	residual activity [19] [%]	residual activity [20] [%]
O=C1NC(=O)/C(=C/c2ccc3c(c2)OC(F)(F)O3)S1	73	35	84% (inactive)	93	100% (inactive)	97% (inactive)	107	84	104	76	102	95	80	70	81	78	37	96	70	69
O=C1Nc2cc(Br)ccc2/C1=C1/Nc2ccccc2/C1=N\O	30	29	108% (inactive)	106	102% (inactive)	85% (inactive)	79	85	75	88	30	25	39	55	51	21	115	14	2	35
O=C(O)c1ccc2c3c1cccc3c(=O)n1c3ccccc3nc21	89	46	109% (inactive)	101	114% (inactive)	108% (inactive)	107	72	101	95	100	98	100	96	91	85	98	94	75	70
Nc1ccc2ncnc(NCCc3ccc(Oc4ccccc4)cc3)c2c1	81	51	105% (inactive)	120	111% (inactive)	117% (inactive)	111	96	103	89	107	87	100	81	95	84	65	81	55	81
O=c1c2ccccc2[nH]c(=S)n1CCN1CCC(=C(c2ccc(F)cc2)c2ccc(F)cc2)CC1	79	42	99% (inactive)	107	103% (inactive)	94% (inactive)	111	93	103	103	106	99	84	47	82	41	53	83	70	81
O=C1NC(=O)c2cc(Nc3ccc(F)cc3)c(Nc3ccc(F)cc3)cc21	81	101	112% (inactive)	111	98% (inactive)	98% (inactive)	92	80	107	79	89	74	98	66	100	64	51	79	34	84
Cc1nc2cc3nc(-c4cccs4)cnc3cc2n1C	98	112	104% (inactive)	112	102% (inactive)	107% (inactive)	104	95	99	86	95	101	106	105	111	102	86	107	74	93
CN(C)c1ccc(/C=C2\C(=O)Nc3ccccc32)cc1	69	29	108% (inactive)	107	118% (inactive)	116% (inactive)	110	88	96	100	100	83	95	77	83	77	23	89	62	80
CO[C@@H]1[C@H](N(C)C(=O)c2ccccc2)C[C@H]2O[C@]1(C)n1c3ccccc3c3c4c(c5c6ccccc6n2c5c31)C(=O)NC4	4	1	93% (inactive)	92	91% (inactive)	82% (inactive)	90	73	72	50	64	43	52	48	49	26	0	11	-1	32
CO[C@H]1[C@@H](OC)C[C@H](C)[C@@H](OC)C2=CC(=O)C=C(NC(=O)/C(C)=C/C=C/[C@H](OC)[C@@H](OC(N)=O)/C(C)=C/[C@@H]1C)C2=O	75	43	103% (inactive)	112	89% (inactive)	76% (inactive)	110	83	108	83	106	92	92	64	99	84	59	92	72	71
Cc1cc(Nc2nc(-c3ccccc3)nc3ccccc23)n[nH]1	46	10	105% (inactive)	105	105% (inactive)	–	–	–	–	45	9	2	21	3	47	7	121	13	0	70
O=C1Nc2ccc(Br)cc2/C1=C\c1cc2c([nH]1)CCCC2	84	51	104% (inactive)	102	101% (inactive)	102% (inactive)	97	97	113	100	84	77	–	105	–	–	98	54	50	76
c1ccc(-c2n[nH]c3c2oc2ccccc23)cc1	–	–	94% (inactive)	–	94% (inactive)	–	–	85	–	–	95	83	83	86	–	–	77	65	51	84
